In PubChem BioAssay (NCATS):
Results filed as inconclusive are left out. Entries that show only a call come without a potency. The source made the active and inactive calls. Calls follow the shape of the dose curve; as a rule, active = well fitted inhibition curve with a large enough effect; inconclusive = small, poorly fitted or top-dose-only effect; inactive = no such curve, though single readings can be large or run the other way.

target: Endonuclease 4 (Escherichia coli (strain K12)) (UniProt P0A6C1); test: Counterscreen for APE1 Inhibitors: qHTS Validation Assay for Inhibitors of Endonuclease IV (AID 1708); settings: E. coli endonuclease IV, DNA cleavage fluorescence; series mostly up to 57.1 µM
Text: Assay Provider: David M. Wilson, III, National Institute on Aging, NIH
Screening Center PI: Austin, C.P.
Screening Center: NIH Chemical Genomics Center [NCGC]
Escherichia coli endonuclease IV (Endo IV) is the key member of the AP endonuclease superfamily that catalyzes the cleavage of damaged DNA backbone immediately 5' of an AP site. E. coli EndoIV has the same functional activities as human APE1 but has no sequence or structural homology to the human protein. Herein, we utilize E. coli EndoIV to counter screen compound libraries as part of a high-throughput campaign for APE1 inhibitor identification. A concentration-response screen of the LOPAC1280 collection was performed under experimental conditions identical to those used in the APE1 screen.
Inhibition of APE1 activity was screened by utilizing double-stranded short substrate containing tetrahydrofuran (THF) abasic site labeled with rhodamine-type fluorophore (TAMRA) at the 5'-end and with non-fluorescent Black Hole Quencher-2 (BHQ-2) at the opposing 3'-end. An increase in the fluorescence intensity due to incision of the abasic site by APE1 was used to measure the enzyme activity.
Buffer: 50 mM Tris-HCl (pH 7.5) containing 50mM NaCl, 2 mM MgCl2, 1 mM DTT and 0.01% Tween-20.
Buffer in columns 3 and 4 as negative control (no enzyme).
Substrate: 50 nM final concentration of TAMRA/BHQ-2 substrate dispensed throughout the plate.
Enzyme: 2 nM E. coli EndoIV final concentration in columns 1, 2, 5-48. Column 1 is neutral (100% activity).
Control: Pintool transfer of control inhibitor NSC-13755 to column 2 of all assay plates. Two-fold, 16 pt dilution in duplicate to produce final concentrations in the 5.75 uM - 0.175 nM range.
Three uL of enzyme were dispensed to 1536-well Greiner black solid bottom plates. Compounds (23 nL) were transferred via Kalypsys pintool. The plates were incubated for 15 min at room temperature, and then 1 uL of substrate solution was added to start the reaction. The plates were immediately transferred into ViewLux High-throughput CCD imager (Perkin-Elmer) in order to measure the reaction progress in kinetic mode (three reads every 60 seconds) using 525 nm excitation and 598 nm emission fluorescence protocol. The fluorescence intensity difference between the third and the first time points was used to compute reaction progress.
Potency is read from the fitted curve at half-maximal effect.

SMILES | Potency
C[C@]12C[C@H](O)C3[C@@H](CCC4=CC(=O)CC[C@@]43C)[C@@H]1CC[C@@H]2C(=O)CO (stereo not given in full) | inactive
CC(=O)O[C@]1(C(C)=O)CC[C@H]2C3C=C(Cl)C4=CC(=O)[C@@H]5C[C@H]5[C@]4(C)C3CC[C@@]21C (stereo not given in full) | inactive
CCCCN1CCC(COC(=O)c2cc(Cl)c(N)c3c2OCCO3)CC1 | inactive
C[C@H]1c2cccc(O)c2C(O)=C2C(=O)[C@]3(O)C(O)=C(C(N)=O)C(=O)C(N(C)C)[C@@H]3[C@@H](O)C21 (stereo not given in full) | inactive
CC[C@H](C)C(=O)O[C@H]1CCC=C2C=C[C@H](C)[C@H](CC[C@@H]3C[C@H](O)CC(=O)O3)C21 (stereo not given in full) | inactive
N#CC(Cc1ccc(O)c(O)c1)C(=O)N1CCc2ccccc21 (stereo not given) | inactive
CC(=O)SC1CC2=CC(=O)CC[C@]2(C)C2CC[C@@]3(C)[C@@H](CC[C@@]34CCC(=O)O4)C12 (stereo not given in full) | inactive
Cc1cc(N)c2ccccc2[n+]1CCCCCCCCCCCCCC[n+]1c(C)cc(N)c2ccccc21 | 28.2 µM (active)
Nc1nc(Cl)nc2c1ncn2[C@@H]1O[C@H](CO)[C@H](O)[C@H]1O | inactive
C#C[C@]1(O)CC[C@H]2C3CCC4=Cc5oncc5CC4(C)C3CCC21C (stereo not given in full) | inactive
